Screening data: PubChem, National Center for Advancing Translational Sciences (NCATS)
Nrf2 inh: Nrf2 qHTS screen for inhibitors | A549 ARE-Fluc reporter, luciferase luminescence, 18-24 h | Potency, µM (top dose mostly 46 µM), for the others: at the top dose activity change, negative = inhibition, most hits filed as inhibitors | 2.1% of 360,000 active; note: potency is the fitted concentration of half-maximal effect; % is set by controls: 0 for no effect and ±100 for the full control effect; nearly all actives have a fitted effect of over 60% in size
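A549 ARE_Fluc cells (5000/well, 5% FBS OPTI-MEM) pre-incubated 2 h, then treated with compounds 18-24 h at 37C/5% CO2 in concentration-response. CellTiter-Fluor viability read first; BugLite luciferase luminescence after 15 min at room temperature gives Nrf2 activity.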
miR-21 reporter: qHTS Assay for Modulators of miRNAs and/orActivators of miR-21; HeLa miR-21 FLuc reporter, luciferase, 48 h; Potency, µM (series often up to 38.3 µM), without a hit: at the highest dose activity change, positive = activation, most hits filed as activators; 340,000 tested, under 10 active;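 note: % of control where 0% means no effect; miR-21 action dims this reporter so a rising signal means less miR-21 action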
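Using DMEM plus 10% FBS, HeLa miR-21-FLuc cells are incubated with test compounds (final up to about 40uM) for 48 hours; firefly luciferase signal is then imaged following reagent-mediated lysis.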
Nrf2 ARE act: qHTS of Nrf2 Activators | AREc32 ARE-luciferase reporter (MCF7-derived line), luminescence, 24 h | Potency, µM (titrated, usually from 46.1 µM), for inactives: at the top dose activation, hits mostly activators | 0.31% of 410,000 active | AID 624171, 2012; note: potency is the fitted concentration of half-maximal effect; % of control where 0% means no effect; nearly all actives have a fitted effect of over 65% in size
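ARE activation measured as luciferase luminescence (Steady-Glo, 30 min RT) in AREc32_Fluc cells after 24 hr compound exposure at 37 deg C, 5% CO2; cells seeded overnight at 1000/well in OPTI-MEM, 5% FBS.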
A549 viability: Nrf2 qHTS screen for inhibitors: counterscreen for cytotoxicity | A549 ARE-Fluc cells, CellTiter-Fluor viability, 18-24 h | Potency, µM (top dose mostly 46 µM), inactives show top-dose activity change, negative = cytotoxicity, usual class: inhibitors | 0.16% of 390,000 active | AID 504648, 2011; note: potency is the fitted concentration of half-maximal effect; % is set by controls: 0 for no effect and ±100 for the full control effect
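A549 ARE-Fluc cells in 5% FBS OPTI-MEM, 5000 cells/well, rested 2 h then exposed to compounds in concentration-response for 18-24 h at 37 °C. Viability by CellTiter-Fluor fluorescence (Ex 405/Em 525) after 30 min; luciferase luminescence (BugLite, 15 min, RT) read afterwards.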
TCR activator: Activators of T cell receptors: qHTS campaign; primary human leukocytes, anti-CD3, IL-2 HTRF, 48 h; Potency, µM (top dose mostly 9.22 µM), inactives show top-dose activation of IL-2 secretion, most hits filed as activators; 330,000 tested, under 10 active; AID 504894, 2011; note: % of control where 0% means no effect
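Primary human leukocytes receive a-CD3 beads and test compound and are incubated 48 hr. Secreted IL-2 is then assayed by HTRF, measuring 665nm acceptor emission after 320nm excitation of the europium donor.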
ClpP mod: qHTS Assay for Activators of ClpP; 1.9% of 340,000 active; ATP-dependent Clp protease proteolytic subunit (Bacillus subtilis (strain 168)), P80244; purified B. subtilis ClpP, FRET peptide cleavage, 20 min; Potency, µM (top dose mostly 57.5 µM), for the others: at the highest dose activity change, negative = active; active = well fitted falling curve with a large enough effect; inconclusive = small, poorly fitted or top-dose-only effect; inactive = no such curve, though single readings can be large or run the other way; note: potency is the fitted concentration of half-maximal effect; the source files actives as falling curves though it sought activators and does not explain the sign; nearly all actives have a fitted effect of over 65% in size
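Purified B. subtilis ClpP, 10 microg/mL final in Tris/HCl pH8 with KCl, BSA, glycerol and Tween-20, cleaved an Abz/nitrotyrosine-quenched decapeptide. Fluorescence (ex 320, em 430) was read at 0 and 20 min at room temperature. Delta was normalized to 5.8 microM ADEP and DMSO/no-enzyme controls.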
Numbers without * were called inactive; ? = inconclusive; . = no result shown; [ ] = another dose, or the depositor's remark. This is a sample that favours compounds with a hit; in the whole collection about 3.7% have one here. Unless noted, calls come from the whole dose curve; as a rule, active = well fitted curve in the direction sought with a large enough effect; inconclusive = small, poorly fitted or top-dose-only effect, or another doubt; inactive = no such curve, though single readings can be large; an effect the other way counts as inactive or inconclusive.

SMILES	Nrf2 inh	miR-21 reporter	Nrf2 ARE act	A549 viability	TCR activator	ClpP mod
Nc1c(-c2nc(-c3cccs3)no2)nnn1-c1cccc(Cl)c1	.	-39.9%	7.0%	0.0%	.	-1.2%
Cc1ccc(C2NC(=O)c3ccccc3N2)c(C)c1 (configuration not stated)	-12.3%	.	2.4%	-8.0%	2.3%	28.2µM*
CCOC(=O)C(C(=O)Nc1ccccn1)C1CCCCC1 (configuration not stated)	3.5%	-7.0%	-0.1%	-2.1%	8.5%	28.2µM*
C=CCn1c(=NC(=O)c2sc3ccccc3c2Cl)sc2cc(S(N)(=O)=O)ccc21	-28.6%	-2.8%	-0.8%	-10.8%	-18.1%[46.1 µM]	25.1µM*
CCn1c(CNC(=O)c2cc(OC)c(OC)c(OC)c2)cc2ccccc21	20.6µM*	18.1%	0.5%	0.6%	-3.9%	.
CCN(CC)C(=O)c1cc(-c2ccccc2OC)on1	3.5%	-61.6%	5.0%	-4.8%	4.7%	25.1µM*
Cc1cccc(/C=N/n2c(C3CCCCC3)n[nH]c2=S)c1	2.9%	-6.0%	-0.5%	4.7%	14.9%	-1.2%
CNC(=S)N=Nc1c(O)[nH]c2ccccc12	-12.2%	-5.8%	12.6%	-8.7%	0.2%[46.1 µM]	-6.3%
C=Cc1ccc(Cn2c(C(=O)O)c(CNCc3ccccc3)c3ccc(C)cc32)cc1	?	?	-2.0%	16.4µM*	.	-21.5%
CCOC(=O)c1cccc(NC(=O)c2cccnc2)c1	.	-8.4%	0.2%	3.6%	.	-2.3%
O=C(N/N=C/c1ccc2c(c1)OCO2)c1ccn(Cc2ccc(Cl)cc2)n1	17.9%	-3.9%	6.7%	4.6%	-1.1%	28.2µM*
CC(=O)c1ccc(NC(=O)c2ccc(NC(=O)c3ccco3)cc2)cc1	?	3.7%	-0.1%	-3.5%	3.5%	-2.9%
CC1(C)OB(c2cnc(C#N)nc2)OC1(C)C	.	.	.	.	.	-4.1%
CCN(CC)c1ccc2c(-c3ccc(S(=O)(=O)O)cc3S(=O)(=O)[O-])c3ccc(=[N+](CC)CC)cc-3oc2c1	?	16.0%	-0.5%	11.6µM*	-40.5%	-0.2%
Cc1ccc(CCNC(=O)c2oc(=O)c3ccccc3c2-c2ccc(C)cc2)cc1	?	12.3%	5.5%	0.8%	.	-1.3%
COc1ccc(OC)c(/C=N/NC(=O)CCN2CCN(C(c3ccccc3)c3ccccc3)CC2)c1	-51.8%	0.2%	0.2%	-28.7%	5.8%[46.1 µM]	28.2µM*
CC(C)[C@H](NC(=O)c1ccccc1Cl)C(=O)Nc1nc(-c2ccccn2)cs1	14.6µM*	12.3%	-0.2%	-26.8%	1.0%	-1.4%
COC(=O)c1ccccc1NC(=O)c1cnc(Nc2ccc(OC)cc2)c2ccccc12	-14.8%[9.27 µM]	7.0%	4.9%	-7.4%	.	-17.5%
CC1Sc2ccc(S(=O)(=O)CCC(=O)N3CCN(c4cccc(Cl)c4)CC3)cc2NC1=O (configuration not stated)	16.4µM*	?	-0.5%	?	-5.7%	-4.3%
COc1ccc(-c2nc3ccc(NC(=O)CO)cc3c(=O)n2Cc2cccc(Cl)c2)cc1COc1ccc(NC(C)=O)cc1	?	.	.	-13.0%	.	?
C=CCn1c(=O)c2ccc(C(=O)NCc3ccccc3)cc2n(Cc2cccc(Cl)c2)c1=O	-2.9%	-13.9%	-0.4%	-12.3%	6.4%	28.2µM*
O=[N+]([O-])c1ccc(NS(=O)(=O)c2ccc(Cl)c(Cl)c2)cc1	.	.	0.3%	.	.	1.0%
N#Cc1c(/N=C/c2ccco2)oc(-c2ccccc2)c1-c1ccccc1	-10.4%	-4.3%	0.2%	8.8%	92.4%	?
O=C1CC(N2CCC(O)CC2)C(=O)N1c1ccc(Br)cc1 (configuration not stated)	.	-5.0%	0.6%	-1.4%	9.5%	-5.0%
CS(=O)(=O)Nc1cccc(C2=NN(C(=O)c3ccccc3)C(c3cccs3)C2)c1 (configuration not stated)	?	5.7%	4.8%	-12.5%	2.7%	-1.6%
SMILES	Nrf2 inh	miR-21 reporter	Nrf2 ARE act	A549 viability	TCR activator	ClpP mod
CCc1cccc(NS(=O)(=O)c2ccc3c(c2)NC(=O)C(C)S3)c1 (configuration not stated)	16.4µM*	18.2%	0.0%	-1.2%	-10.9%	0.0%
COCCNC(=O)c1cc(-c2ccccc2OC)on1	?	-10.5%	0.0%	-0.3%	2.8%	-27.2%
COC(=O)c1c(NC(=O)COC(=O)c2ccc(C)s2)sc2c1CCCCC2	5.0%	-2.8%	0.3%	-6.7%	-6.4%[46.1 µM]	-1.6%
COc1ccc(Cc2nc3ccc(C(=O)NCCc4ccncc4)cc3o2)cc1OC	0.6%	0.0%	0.7%	7.7%	14.1%	-0.4%
S=C(NCCCN(Cc1ccc(Cl)c(Cl)c1)c1ccc(Br)cn1)NCCc1cnc[nH]1	-12.1%	.	.	-2.9%	.	.
C/C(=C\C(=S)Nc1ccccc1)Nc1ccc2ccccc2c1	12.9%	-46.4%	13.5%	1.9%	-3.7%[46.1 µM]	35.5µM*
COc1ccc(Cc2nc3ccc(C(=O)NCCn4ccnc4C)cc3o2)cc1OC	11.9%	-1.3%	-1.0%	8.1%	1.2%	31.6µM*
CCOC(=O)C1=C(C)NC2=C(C(=O)CCC2)C1c1cn(Cc2ccc(Cl)cc2Cl)nc1-c1ccccc1 (configuration not stated)	?	20.0%	3.7%	?	-4.1%	28.2µM*
CCN(Cc1ccccc1)c1ncnc2c1nnn2C	.	-16.4%	-0.1%	-4.1%	.	-3.5%
Cc1ccc(CNc2ccc(-c3nc(-c4cccnc4)no3)cc2[N+](=O)[O-])cc1	29.1µM*	?	-0.3%	-23.4%	.	1.0%
O=C(COC(=O)CCN1C(=O)/C(=C\C=C\c2ccccc2)SC1=S)Nc1cc(F)ccc1F	8.2µM*	26.1%	-0.8%	?	-1.3%	.
CCOc1nc(C)ccc1-c1noc(-c2ccccn2)n1	?	-59.9%	2.6%	1.9%	0.6%	-12.3%
CCC1C/C(=C\c2cc(OC)c(OC)cc2OC)C(=O)/C(=C/c2cc(OC)c(OC)cc2OC)C1 (configuration not stated)	18.4µM*	?	-3.0%	?	6.0%	-1.4%
Cc1ccc(C2NC(=O)c3ccccc3N2)s1 (configuration not stated)	?	-23.2%	3.7%	?	2.8%	28.2µM*
